From PubChem BioAssay (NCATS) come the findings set out here.

Molecules are shown by their SMILES. Activity calls are given as the source filed them. The rule behind the calls is not given here.

The conditions of the assay: Ebola virus entry assay, reporter ratio channel; Channel type: primary.
In the case of `COc1ccc(CCN(C)CCCC(C#N)(c2cc(OC)c(OC)c(OC)c2)C(C)C)cc1OC` (stereo not given), the half-maximal activity concentration (AC50) (in general, the midpoint of the concentration-response curve, whichever way the signal moves) was 14.1 µM (active). Consider `CC(CC1c2ccccc2CCc2ccccc21)CN(C)C` (stereo not given), for which the AC50 was 3.98 µM (active).

`CN(C)CCN(Cc1ccc(Cl)cc1)c1ccccn1`: the AC50 is 14.1 µM (active). Take `CCN(CC)CCOc1ccccc1C(=O)CCc1ccccc1`: the AC50 was 14.1 µM (active). In the case of `CN(C)CCOC(c1ccccc1)c1ccc(Br)cc1` (stereo not given), the half-maximal activity concentration (AC50) is 11.2 µM (active). For the compound `O=C1NCN(c2ccccc2)C12CCN(CCCC(c1ccc(F)cc1)c1ccc(F)cc1)CC2`, the AC50 was 1.26 µM (active). Turning to `OC(CCCN1CCCCC1)(c1ccccc1)c1ccccc1`, the AC50 was 7.94 µM (active). `CN1CCCN(C(c2ccccc2)c2ccc(Cl)cc2)CC1` (stereo not given): the AC50 was 3.16 µM (active). In the case of `Cc1cc(C(C)(C)C)cc(C)c1CC1=NCCN1`, the concentration at half-maximal activity (AC50) was 12.6 µM (active). Turning to `O=C(Nc1ccccc1)OCC(CN1CCCCC1)OC(=O)Nc1ccccc1` (stereo not given), the AC50 was 10 µM (active).
